# Assay results published in PubChem BioAssay (EPA / NIEHS).
# Results filed as inconclusive are left out. Active and inactive are the calls of the source. Rule for the calls: active = hit-call score of the fitted dose curve at least 0.9, where 1 is the maximum; inconclusive = response in the unintended direction; inactive = score below 0.9.
# Biological target: Nuclear receptor subfamily 1 group I member 2 (Homo sapiens) (UniProt O75469)
# Assay: ATG_PXR_TRANS: Attagene TRANS-FACTORIAL HepG2 Assay for human Pregnane X Receptor (PXR) (AID 2283008)
# Protocol: ATG_TRANS is a cell-based, multiplexed-readout assay that uses HepG2, a human liver cell line, with measurements taken at 24 hours after chemical dosing in a 24-well plate.ATG_PXR_TRANS is one of 30 assay component(s) measured or calculated from the ATG_TRANS assay. It is designed to make measurements of mRNA induction, a form of inducible reporter, as detected with fluorescence intensity signals by Reverse transcription polymerase chain reaction (RT-PCR) and Capillary electrophoresis technology.Data from the assay component ATG_PXR_TRANS was analyzed into 1 assay endpoint. This assay endpoint, ATG_PXR_TRANS, was analyzed in the positive analysis fitting direction relative to DMSO as the negative control and baseline of activity. Using a type of inducible reporter, measures of mRNA for gain-of-signal activity can be used to understand the reporter gene at the transcription factor-level as they relate to the gene NR1I2. Furthermore, this assay endpoint can be referred to as a primary readout, because this assay has produced multiple assay endpoints where this one serves a reporter gene function. To generalize the intended target to other relatable targets, this assay endpoint is annotated to the nuclear receptor intended target family, where the subfamily is non-steroidal.
# Human liver HepG2 cells are transiently transfected with multiple reporter transcription units (MRTUs) in 6-well plates using FuGene 6 reagent (Roche; 3 ml FuGene/1 mg DNA). The MRTU constructs are regulated by a cis-regulating element (promoter). […] A major difference between the CIS and TRANS system is that in CIS activities of endogenous TFs are measured, whereas the TRANS assay evaluates changes in activities of exogenous, chimeric NR-Gal4 proteins. […] At the end of 24 hour incubation, total RNA was isolated using TriZol reagent (Invitrogen). The isolated RNA is then reverse-transcribed using oligo(dT) primer and Mo-MLV reverse transcriptase (Invitrogen) with DNAse I (Ambion) treatment for 30 min. The one-tenth of the produced cDNA was amplified by PCR using Taq DNA polymerase (Invitrogen) and two reporter sequence-specific primers. The PCR products were fluorescently labeled by primer extension with 6-arboxyfluorescein (6-FAM) 5'-labeled reporter sequence-specific primer (2 min at 95 C, 20 s at 68 C and 10 min at 72 C) and these products were digested with 5U of HpaI (New England Biolabs) for 2h at 37 C. The fragments were purified using Qiaquick PCR columns (Qiagen), analyzed on an ABI 3130xL genetic analyzer (Applied Biosystems) with peak positions identified by using a set of X-rhodamine (ROX)-labeled MapMarker1000 molecular weight standards (BioVentures). The raw capillary electrophoresis data was processed using Attagraph software (Attagene).
# Chain of Nuclear receptor subfamily 1 group I member 2 (Homo sapiens) (O75469 whole entry, looked up): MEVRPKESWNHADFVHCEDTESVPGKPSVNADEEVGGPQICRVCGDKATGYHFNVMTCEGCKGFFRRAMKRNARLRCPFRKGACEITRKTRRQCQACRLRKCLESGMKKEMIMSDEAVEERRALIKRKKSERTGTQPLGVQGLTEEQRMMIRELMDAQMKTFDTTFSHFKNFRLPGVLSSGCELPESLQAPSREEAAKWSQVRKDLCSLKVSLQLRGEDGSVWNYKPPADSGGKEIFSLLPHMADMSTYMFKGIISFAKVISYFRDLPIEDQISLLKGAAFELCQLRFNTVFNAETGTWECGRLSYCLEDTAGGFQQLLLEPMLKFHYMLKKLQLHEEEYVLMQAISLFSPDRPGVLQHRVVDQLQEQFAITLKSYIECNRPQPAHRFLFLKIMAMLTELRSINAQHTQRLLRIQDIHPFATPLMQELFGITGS
Compound,AC50,outcome
CC(C)(C)c1cc(Cc2cc(C(C)(C)C)c(O)c(C(C)(C)C)c2)cc(C(C)(C)C)c1O,0.631 µM (active),
O=C(O)C(F)(F)OC(F)(F)C(F)(F)OC(F)(F)C(F)(F)OC(F)(F)F,,inactive
NCC(F)(F)C(F)(F)C(F)(F)C(F)(F)C(F)(F)C(F)(F)F,,inactive
CCCCCCCC/C=C\CCCCCCCC(=O)N(C)CC(=O)O,,inactive
C[C@]12CC[C@H]3C(=CCc4cc(O)ccc43)[C@@H]1CCC2=O,26.6 µM (active),
CCOC(C=C(C)CCC=C(C)C)OCC,26.5 µM (active),
C=C(C)CCCC,,inactive
Nc1c(Br)cc([N+](=O)[O-])cc1Br,26.8 µM (active),
CCCCCCCCCCCC(=O)Cl,,inactive
NS(=O)(=O)C(F)(F)C(F)(F)C(F)(F)C(F)(F)C(F)(F)C(F)(F)F,,inactive
Nc1cc([N+](=O)[O-])cc(Cl)c1O,,inactive
C#CC(O)CCC (stereo not given),,inactive
Oc1ccc2c(c1)CCC2,,inactive
CCOCN(C(=O)CS(=O)(=O)O)c1c(C)cccc1CC,,inactive
OCCCCl,,inactive
CC(=O)C=O,,inactive
O=C=NCc1cccc(CN=C=O)c1,,inactive
Cc1ccc([N+](=O)[O-])c(C)c1,,inactive
NC(O)(C(F)(F)F)C(F)(F)F,,inactive
OCC(O)CC(F)(F)C(F)(F)C(F)(F)C(F)(F)F (stereo not given),,inactive

Compound,AC50,outcome
N#CCCOCCC#N,,inactive
FC(F)(F)C(F)(F)C(F)(F)CC1CO1 (stereo not given),,inactive
C=C(C)C(=O)OCC(F)(F)C(F)(F)C(F)(F)C(F)F,,inactive
FC(F)(F)C(F)(F)C(F)(F)C(F)(F)C(F)(F)C(F)(F)CC[Si](Cl)(Cl)Cl,,inactive
O=C1OC(=O)c2ccc3c4c(ccc1c24)C(=O)OC3=O,,inactive
Cc1cnccn1,,inactive
O=C(O)C(F)(F)C(F)(F)C(F)(F)OC(F)(C(F)(F)F)C(F)(F)F,,inactive
O=C(O)C(F)(F)C(F)(F)C(F)(F)C(F)(F)C(F)(F)C(F)(F)C(F)F,,inactive
Cc1ccc2c(c1)OCC(=O)CO2,,inactive
O=C(O)C(F)(F)C(F)(F)C(F)(F)OC(F)(F)F,,inactive
CCN(CC)c1ccc(N=Nc2ccccc2)cc1,4.22 µM (active),
Cc1cc(O)c(C(C)(C)C)cc1C(C)(C)C,3.47 µM (active),
FC(F)(F)C(F)(F)C(F)(F)C(F)(F)C(F)(F)C(F)(F)C(F)(F)CCI,,inactive
C=CC(=O)OCC(F)(F)C(F)(F)C(F)(F)COC(=O)C=C,,inactive
NCC(F)(F)C(F)(F)C(F)(F)C(F)(F)C(F)(F)C(F)(F)C(F)(F)C(F)(F)F,,inactive
OCC(F)(F)C(F)(F)C(F)(F)C(F)(F)C(F)(F)C(F)(F)CO,,inactive
OCCCc1cccnc1,,inactive
CNS(=O)(=O)C(F)(F)C(F)(F)C(F)(F)C(F)(F)C(F)(F)C(F)(F)C(F)(F)C(F)(F)F,,inactive
Cc1ccc(O)c(-n2nc3ccccc3n2)c1,14.6 µM (active),
Cc1cccc(C)n1,,inactive
